Values joined by “and” are separate entries in the source; they are usually repeats but may differ in a detail not shown here. Identical values can stand only once. The whole screen tested about 34,000 compounds, of which about 290 (0.85%) showed an effect of 50% or more. The list comes from a sample in which strong results are over-represented; it also holds similar structures and randomly drawn compounds.
Test system: Plasmodium falciparum
Test: Plasmodium falciparum sporozoite viability assay
Type: functional, organism-based
Set-up: scale not given: in the data most compounds retested in dose-response had high values

| Structure (SMILES) | Percent Effect [%] | Percent Effect (10 mM as filed; unlikely as a test dose) |
| --- | --- | --- |
| Cc1nc(Nc2cnccn2)cc(C2CCN(c3ncccn3)C2)n1 (stereo unspecified) | 4.755 |  |
| CCn1cnnc1C1CCN(C(=O)CCCOc2ccccc2)CC1 |  | 42.92% and 40.5% and 58.13% |
| CCCN(C(=O)c1cnccn1)c1nc2c(s1)CCc1c-2cnn1C | 1.308 |  |
| CCN1CC2(CCOCC2)c2cc(NS(=O)(=O)CC)ccc21.O=C(O)C(F)(F)F | 11.65 |  |
| Cc1ccsc1-c1cccc(-c2ccn(CC3CCNC3)n2)c1 (stereo unspecified) |  | 75.23% and 72.27% and 75.29% |
| Cl.c1ccc(-c2ccc(C3CNCCO3)nc2)cc1 (stereo unspecified) |  | 93.99% and 69.13% and 81.53% |
| COC(=O)CC1CCN(C(=O)Nc2ccc(-c3ccn[nH]3)cc2)C1 (stereo unspecified) |  | 84.64% and 84.71% and 100.4% |
| O=C(NCCNc1cc(N2CCCC2)cnn1)Nc1ccccc1F |  | 88.21% and 92.16% |
| CC(=O)Nc1nc2c(s1)C1(CCN(C)CC1)Nc1ccccc1S2 | 12.96 |  |
| COCCCN1Cc2cccc(NC(=O)c3cc(F)cc(F)c3)c2C1 |  | -15.93% and -21.99% and -27.51% |
| c1cc(-c2noc(CN3CCc4c(ncn4C4CC4)C3)n2)cs1 |  | 83.48% and 80.24% |
| CSCC[C@H](N)c1nnc(SCc2cc(C)ccc2C)o1.Cl | -8.516 |  |
| COCc1cnc2n1CCN(C(=O)c1ocnc1C)C2C (stereo unspecified) | 4.866 |  |
| O=C(O)c1ccc(=O)n(CC(c2ccc(Cl)cc2)N2CCOCC2)c1 (stereo unspecified) | 5.86 |  |
| CC(=O)NC1CCCN(C(=O)Nc2cccnc2-n2cccn2)C1 (stereo unspecified) | -4.732 |  |
| CC(=O)Nc1nc(C(=O)N2CCC(Nc3cccnn3)CC2)cs1 | -14.59 |  |
| O=C1CCCN1CCCC(=O)N1CCCC(c2ccn[nH]2)C1 (stereo unspecified) | 5.64 |  |
| CSc1ccc(CNC2CCCc3c2cnn3C)cc1.Cl (stereo unspecified) | 2.328 |  |
| Cc1nc(CC(=O)N2CCC(c3nn(C)c4ncccc34)CC2)cs1.Cl | 3.729 |  |
| CCOCCCNC(=O)C1(C)CCC(=O)N1Cc1ccccc1F (stereo unspecified) | -5.282 |  |
| CCc1ccc(CN2CCCCC2c2n[nH]cc2-c2cc(C)no2)cc1.Cl (stereo unspecified) |  | 63.83% and 48.62% and 58.14% |

| Structure (SMILES) | Percent Effect [%] | Percent Effect (10 mM as filed; unlikely as a test dose) |
| --- | --- | --- |
| Cc1nn(C)c(N2CCOCC2)c1CNCc1ccc(N(C)C)nc1 |  | 6.683% and 14.39% and 13.71% |
| COc1ccc2cc(C3CN(C(=O)C4CCOCC4)CCO3)ccc2c1 (stereo unspecified) |  | 90.24% and 38% and 72.69% |
| O=C(c1ccc(-c2cccc3c2CCNC3)o1)N1CCCCC1 | -26 |  |
| COc1ccc2c(c1)c(-c1nc(N(C)C)ncc1CN)cn2C | 23.78 |  |
| Cc1cc(C(=O)O)cc(S(=O)(=O)Nc2ccc3c(c2)OCCO3)c1C |  | 24.31% and 12.71% and 29.08% |
| Cc1cnc(CN(C)C2CCN(Cc3nnc(C4CC4)o3)C2)o1 (stereo unspecified) | 13.1 |  |
| O=C(O)C(F)(F)F.O=C([C@H]1C[C@H]2OCC[C@H]2N(CCc2ccccc2)C1)N1CCCCO1 | -6.171 |  |
| Cc1cccnc1CNc1cc(N2CCCC2CO)ncn1 (stereo unspecified) | -13.57 |  |
| OCC(CO)N1CCCC(Cc2cnc(Nc3ccccn3)cn2)C1 (stereo unspecified) | 3.086 |  |
| c1cc(-c2cncnc2)cc(-c2ccn(CC3CCNC3)n2)c1 (stereo unspecified) |  | -11.99% and -9.692% and -21.27% |
| COCCOc1ccc(S(=O)(=O)Nc2cccnc2O)cc1C |  | -10.26% and -4.441% |
| O=C(c1ccc(C2CCCO2)s1)N1Cc2ccccc2C1 (stereo unspecified) |  | -3.474% and -5.294% and -6.784% |
| O=C(CCc1ccc2c(c1)OCO2)N1CCCC(n2cccn2)C1 (stereo unspecified) |  | -3.407% and -9.243% and -9.365% |
| Cn1ncc2ccc(C3CCCN(C(=O)Cc4cccs4)C3)nc21 (stereo unspecified) | 10.94 |  |
| CC(C)C(=O)N1CCCC(c2cncc(Oc3cccnc3)n2)C1 (stereo unspecified) | -4.997 |  |
| Cc1ccc(-c2cccc(CC3(C(=O)O)CCOCC3)c2)c(C)c1 | -5.038 |  |
| CN(C)CCOCC1CN(Cc2ccc(F)cc2)Cc2nnn(C)c21.O=C(O)C(F)(F)F.O=C(O)C(F)(F)F (stereo unspecified) | 3.947 |  |
| O=C(c1ccc[nH]1)N1C[C@H]2CN(Cc3cccc(F)c3)C(=O)[C@H]2C1 | 12.11 |  |
| CC1=N[C@@]2(CC[C@@H]3CN(Cc4ccccc4)C[C@@H]32)C(=O)N1CC1CC1.O=C(O)C(F)(F)F | 2.527 |  |
| CCC(=O)N1CCC(Cc2ccccc2-c2cccc(C)c2)(C(N)=O)C1 (stereo unspecified) | 2.181 |  |
| CCC1CN(C(=O)c2cccnc2O)CCC(=O)N1Cc1ccccc1 (stereo unspecified) |  | -11.65% and -22.98% |

| Structure (SMILES) | Percent Effect [%] | Percent Effect (10 mM as filed; unlikely as a test dose) |
| --- | --- | --- |
| CCOC(=O)c1ccc(NC(=O)Cn2cc(I)cn2)cc1 |  | -22.37% and -20.15% and -13.35% |
| O[C@H]1CN(Cc2c[nH]nc2-c2ccccc2)CC[C@@]12CCCO2 | 16.42 |  |
| Cc1ccnc(NC(=O)C2(n3cnnn3)CCCCC2)c1 | -7.357 |  |
| CC(C)c1n[nH]c(C(=O)Nc2ccccn2)c1Br |  | 107.3% and 96.92% and 105.3% |
| COc1ccc2cc(C3CN(C(=O)COC(C)C)CCO3)ccc2c1 (stereo unspecified) |  | 38.96% and 58.61% and 49.31% |
| COc1ccccc1CN1CCC2(CCC(C(=O)N(C)C)O2)CC1 (stereo unspecified) | 9.72 |  |
| Cc1cccc2sc(NC(=O)CN3CCC(C)CC3)nc12 |  | 5.902% and -3.165% |
| COCCN1CCC2(CCN(C(=O)c3ccc(F)cc3)CC2)C1=O | 6.318 |  |
| COCCn1ccc2c(C(=O)Nc3nc4c(s3)CCC4)cccc21 |  | 69.11% and 95.7% and 86.17% |
| Cc1ccccc1CCNC(=O)CN1CCCC(Cn2cncn2)C1 (stereo unspecified) | 7.953 |  |
| O=C(C1CCOCC1)N1CC[C@@H](O)[C@@H]1Cc1ccccc1 | -0.722 |  |
| CC(C)[C@H](NS(C)(=O)=O)C(=O)NCc1cc(-c2ccccc2)n[nH]1 | -6.181 |  |
| CC(=O)N1CCOC(c2ccnc(N(C)C)n2)C1 (stereo unspecified) | 3.741 |  |
| COCC(=O)N1CCOC(c2cccc(-c3cncnc3)n2)C1 (stereo unspecified) | 0.9327 |  |
| c1cc(N2CCOCC(Cc3ccc4[nH]ccc4c3)C2)ncn1 (stereo unspecified) | 5.765 |  |
| COc1ccc(-c2cnc(N(C)C)nc2C2CNCCO2)cc1.Cl (stereo unspecified) | 3.932 |  |
| CN(C)C(=O)N1CCN(Cc2cnc(-c3ccsc3)s2)CC1 | -10.41 |  |
| Cl.Cn1ncc2c1CCCC2NCc1cc(Br)cs1 (stereo unspecified) |  | 6.252% and 7.152% and 13.18% |
| O=C(c1ccc(C2CCCO2)s1)N1CCS(=O)(=O)CC1 (stereo unspecified) |  | 6.394% and 9.158% and -11.41% |
